Reference: PubChem BioAssay AID434961 (Broad Institute, 2010)
The whole screen tested about 7,700 compounds, of which about 15 (0.2%) were called active. Not shown: some 6% with an inconclusive outcome. The entries come from a sample that favours actives as a whole. A number with no mark means an inactive call.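 How the source made its calls: active means more than half of replicate wells with inhibition above about 18% (limit read from the data, passing the limit was not always enough); inconclusive means exactly half of replicate wells above that limit; inactive means fewer than half of replicates above it.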

Target: Regulator of chromosome condensation (Homo sapiens) + GTP-binding nuclear protein Ran (Homo sapiens) + Importin subunit beta-1 (Homo sapiens) (UniProt P18754+P62826+Q14974)
Assay: RanGTP/importin-beta interaction disruptors – biochemical, CFP-Ran/YFP-importin-beta FRET, RCC1, cell-free, primary screen (AID 434961);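 further: 0% = DMSO wells and 100% inhibition = RanGDP control wells on each plate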
Settings: active compounds read high, concentration not given here

Structure (SMILES) | inhibition
C[C@@H]1CN([C@@H](C)CO)C(=O)c2cccc(NC(=O)c3ccncc3)c2O[C@H]1CN(C)S(=O)(=O)c1cccs1 | 0.118%
C[C@H]1CN([C@@H](C)CO)C(=O)Cc2cc(NC(=O)C3CC3)ccc2O[C@H]1CN(C)Cc1ccc(Cl)c(Cl)c1 | 7.64%
CNC[C@H]1Oc2ccc(NC(=O)Cc3ccccc3)cc2C(=O)N([C@H](C)CO)C[C@@H]1C | -10.8%
C[C@H]1CN([C@@H](C)CO)C(=O)c2cccc(NS(C)(=O)=O)c2O[C@H]1CN(C)Cc1ccncc1 | 7.75%
C[C@H](CO)N1C[C@H](C)[C@H](CN(C)C(=O)Nc2cccc3ccccc23)OCCCC[C@H](C)Oc2ccc(NC(=O)c3ccncc3)cc2C1=O | 0.239%
C[C@@H]1CN([C@H](C)CO)C(=O)c2cc(NC(=O)Cc3ccccc3)ccc2O[C@@H]1CN(C)C(=O)NC1CCCCC1 | 1.32%
C[C@H](CO)N1C[C@H](C)[C@@H](CN(C)Cc2ccc(C(=O)O)cc2)Oc2ccc(NC(=O)NC3CCCCC3)cc2C1=O | -0.0517%
COc1ccc(S(=O)(=O)N(C)C[C@@H]2Oc3ccc(NS(=O)(=O)c4ccc(Cl)cc4)cc3C(=O)N([C@H](C)CO)C[C@@H]2C)cc1 | 1.93%
C[C@@H]1CN([C@@H](C)CO)C(=O)Cc2cc(NC(=O)Nc3ccc(C(F)(F)F)cc3)ccc2O[C@@H]1CN(C)C(=O)NC1CCCCC1 | 1.62%
C[C@H]1CN([C@@H](C)CO)C(=O)Cc2cc(NC(=O)Cc3ccccc3)ccc2O[C@@H]1CN(C)S(=O)(=O)c1cccs1 | -0.944%
CC(C)NC(=O)N(C)C[C@@H]1OCCCC[C@H](C)Oc2ccc(NC(=O)CCC(F)(F)F)cc2C(=O)N([C@@H](C)CO)C[C@H]1C | -1.88%
C[C@@H]1CN([C@@H](C)CO)C(=O)c2cc(NC(=O)Nc3cccc4ccccc34)ccc2O[C@H]1CN(C)C(=O)Nc1cccc2ccccc12 | -2.16%
Cc1noc(C)c1NC(=O)N(C)C[C@@H]1Oc2ccc(N(C)C)cc2CC(=O)N([C@H](C)CO)C[C@H]1C | 24.7% (active)
C[C@H](CO)N1C[C@H](C)[C@@H](CN(C)C(=O)Nc2ccc3c(c2)OCO3)Oc2ccc(N(C)C)cc2C1=O | -2.04%
CNC[C@@H]1Oc2ccc(NC(=O)CCC(F)(F)F)cc2C(=O)N([C@@H](C)CO)C[C@H]1C | 2.65%
C[C@H]1CN([C@@H](C)CO)C(=O)c2cccc(NC(=O)c3ccc(-c4nccs4)cc3)c2O[C@H]1CN(C)C(=O)Nc1ccccc1 | 18.7% (active)
C[C@@H]1CN([C@@H](C)CO)C(=O)c2cc(NS(C)(=O)=O)ccc2O[C@@H](C)CCCCO[C@H]1CN(C)C(=O)Cc1ccccc1 | 20.6% (active)
C[C@@H]1CN([C@H](C)CO)C(=O)c2cccc(NS(=O)(=O)c3ccc(Cl)cc3)c2O[C@@H]1CN(C)C | -2.17%
C[C@H]1CN([C@@H](C)CO)C(=O)c2cccc(NS(=O)(=O)c3ccc(Cl)cc3)c2O[C@@H]1CN(C)C(=O)Nc1ccc(F)cc1 | 0.723%

Structure (SMILES) | inhibition
COc1ccc(S(=O)(=O)Nc2ccc3c(c2)CC(=O)N([C@H](C)CO)C[C@H](C)[C@H](CN(C)S(=O)(=O)c2cn(C)cn2)O3)cc1 | 5.44%
C[C@H](CO)N1C[C@H](C)[C@H](CN(C)C(=O)Nc2ccccc2)Oc2c(NC(=O)c3ccc(-c4nccs4)cc3)cccc2C1=O | -2.67%
C[C@@H]1CCCCO[C@H](CN(C)Cc2ccc3c(c2)OCO3)[C@@H](C)CN([C@H](C)CO)C(=O)c2cc(NC(=O)CCCN(C)C)ccc2O1 | 20.5% (active)
Cc1noc(C)c1NC(=O)Nc1ccc2c(c1)C(=O)N([C@H](C)CO)C[C@@H](C)[C@@H](CN(C)C(=O)Nc1c(C)noc1C)OCCCC[C@@H](C)O2 | 20.4% (active)
C[C@H](CO)N1C[C@H](C)[C@@H](CN(C)C(=O)NC2CCCCC2)Oc2ccc(N(C)C)cc2C1=O | 3.39%
C[C@H]1CN([C@@H](C)CO)C(=O)c2cccc(NS(=O)(=O)c3ccc(Cl)cc3)c2O[C@H]1CN(C)S(=O)(=O)c1cn(C)cn1 | -0.913%
C[C@@H]1CCCCO[C@@H](CN(C)C(=O)C2CCCCC2)[C@@H](C)CN([C@@H](C)CO)C(=O)c2cc(NS(C)(=O)=O)ccc2O1 | -4.64%
Cc1noc(C)c1NC(=O)N(C)C[C@H]1Oc2ccc(NC(=O)Cc3ccccc3)cc2C(=O)N([C@H](C)CO)C[C@H]1C | 4.11%
C[C@@H]1CN([C@@H](C)CO)C(=O)CCCn2nncc2CO[C@@H]1CN(C)C | 4.43%
C[C@@H]1CN([C@H](C)CO)C(=O)Cc2cc(NC(=O)Nc3ccc4c(c3)OCO4)ccc2O[C@@H]1CN(C)CC1CC1 | 24.2% (active)
C[C@H]1CN([C@@H](C)CO)C(=O)Cc2cc(NS(=O)(=O)c3ccccc3)ccc2O[C@@H]1CN(C)Cc1ccc2c(c1)OCO2 | 0.885%
C[C@@H]1CCCCO[C@H](CN(C)C(=O)C2CCCCC2)[C@H](C)CN([C@H](C)CO)C(=O)c2cc(NC(=O)Nc3ccccc3)ccc2O1 | 1.96%
C[C@H]1CN([C@@H](C)CO)C(=O)c2cccc(NS(=O)(=O)c3cn(C)cn3)c2O[C@H]1CN(C)C | 31% (active)
C[C@H](CO)N1C[C@H](C)[C@H](CN(C)S(=O)(=O)c2cn(C)cn2)Oc2ccc(N(C)C)cc2CC1=O | -2.21%
CC(C)NC(=O)N(C)C[C@H]1OCCCC[C@H](C)Oc2ccc(NC(=O)CCCN(C)C)cc2C(=O)N([C@H](C)CO)C[C@@H]1C | -1.47%
C[C@H](CO)N1C[C@H](C)[C@@H](CN(C)S(=O)(=O)c2ccccc2)Oc2ccc(NC(=O)NC3CCCCC3)cc2C1=O | 3.44%
COc1ccc(NC(=O)Nc2ccc3c(c2)C(=O)N([C@@H](C)CO)C[C@@H](C)[C@H](CN(C)Cc2ccc(C(=O)O)cc2)O3)cc1 | 0.138%
C[C@@H]1CN([C@H](C)CO)C(=O)c2cc(NS(C)(=O)=O)ccc2O[C@@H](C)CCCCO[C@@H]1CN(C)Cc1ccncc1 | 30% (active)
CNC[C@@H]1OCCCC[C@@H](C)Oc2ccc(N)cc2C(=O)N([C@H](C)CO)C[C@H]1C | 0.828%

Structure (SMILES) | inhibition
CC(C)NC(=O)N(C)C[C@H]1Oc2ccc(NC(=O)CCC(F)(F)F)cc2C(=O)N([C@H](C)CO)C[C@@H]1C | -4.13%
CNC[C@H]1Oc2c(NC(=O)Nc3c(C)noc3C)cccc2C(=O)N([C@@H](C)CO)C[C@H]1C | 1.31%
C[C@@H]1CN([C@H](C)CO)C(=O)c2cccc(NC(=O)c3ccc(-c4nccs4)cc3)c2O[C@@H]1CN(C)CC1CC1 | 29.6% (active)
COC(=O)N(C)C[C@H]1OCc2cn(nn2)CCCC(=O)N([C@H](C)CO)C[C@@H]1C | -1.56%
Cc1noc(C)c1NC(=O)N(C)C[C@@H]1Oc2c(NC(=O)c3ccc(-c4nccs4)cc3)cccc2C(=O)N([C@@H](C)CO)C[C@@H]1C | -3.18%
C[C@@H]1CCCCO[C@@H](CN(C)C(=O)CCC(F)(F)F)[C@H](C)CN([C@@H](C)CO)C(=O)c2cc(NC(=O)CCC(F)(F)F)ccc2O1 | -1.98%
COc1ccc(S(=O)(=O)N(C)C[C@@H]2Oc3c(NC(=O)c4ccncc4)cccc3C(=O)N([C@@H](C)CO)C[C@H]2C)cc1 | -7.21%
Cc1noc(C)c1NC(=O)N(C)C[C@H]1Oc2ccc(N(C)C)cc2CC(=O)N([C@@H](C)CO)C[C@H]1C | -0.258%
CNC[C@H]1Oc2ccc(NC(=O)NC(C)C)cc2CC(=O)N([C@H](C)CO)C[C@H]1C | -4.07%
C[C@H](CO)N1C[C@H](C)[C@@H](CN(C)Cc2ccncc2)Oc2c(NS(C)(=O)=O)cccc2C1=O | 29.9% (active)
C[C@@H]1CCCCO[C@H](CN(C)C(=O)Nc2ccccc2)[C@@H](C)CN([C@@H](C)CO)C(=O)c2cc(NC(=O)CCCN(C)C)ccc2O1 | -3.05%
C[C@H](CO)N1C[C@H](C)[C@@H](CN(C)Cc2ccc(Cl)c(Cl)c2)Oc2c(NS(=O)(=O)c3cccs3)cccc2C1=O | 3.33%
Cc1noc(C)c1NC(=O)N(C)C[C@@H]1OCCCC[C@@H](C)Oc2ccc(NC(=O)Cc3ccccc3)cc2C(=O)N([C@@H](C)CO)C[C@@H]1C | 4.99%
C[C@@H]1CCCCO[C@@H](CN(C)S(C)(=O)=O)[C@H](C)CN([C@H](C)CO)C(=O)c2cc(NS(=O)(=O)c3ccccc3)ccc2O1 | -0.778%
COc1ccc(CN(C)C[C@H]2Oc3ccc(NC(=O)Nc4ccc(C(F)(F)F)cc4)cc3C(=O)N([C@@H](C)CO)C[C@H]2C)cc1 | 31.1% (active)
C[C@@H]1CCCCO[C@@H](CN(C)C(=O)CCC(F)(F)F)[C@H](C)CN([C@@H](C)CO)C(=O)c2cc(NS(=O)(=O)c3ccccc3)ccc2O1 | -3.22%
CC(C)NC(=O)Nc1ccc2c(c1)C(=O)N([C@@H](C)CO)C[C@@H](C)[C@@H](CN(C)C)OCCCC[C@H](C)O2 | -4.5%
C[C@@H]1CN([C@H](C)CO)C(=O)Cc2cc(NC(=O)C3CC3)ccc2O[C@H]1CN(C)C | -6.15%
COc1ccc(CN(C)C[C@@H]2Oc3ccc(NC(=O)Nc4ccc(C(F)(F)F)cc4)cc3CC(=O)N([C@H](C)CO)C[C@@H]2C)cc1 | 1.78%
